Screening data from PubChem BioAssay.
HCMV inh: blocks human cytomegalovirus replication. HFF cells, HCMV-luciferase reporter, 72 h; stronger effect = lower value. activity change, negative = inhibition, % at 57.5 µM. 4.5% of 410,000 active. AID 1259415; in the data active = activity change below about -60%; inconclusive = no clear call, values can overlap the other calls; inactive = above about -39%
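Cell-based, HFFs, 1000 cells/well, 16 h 37C; cpds in DMSO + HCMV-luc, MOI 1 PFU/cell; 72 h 37C; OneGlo luminescence after 5 min RT; norm. to buffer vs Salinomycin 10uM.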
LASV entry inh: Lassa virus entry inhibition | Lassa virus pseudotype entry inhibition, cell reporter | Potency, µM (highest dose often 37.9 µM), inactives show at the highest dose activity change, negative = inhibition, usual class: inhibitors | 1.2% of 300,000 active | AID 540256; calls by dose curve; tested in HEK293 cells; note: potency is the fitted concentration of half-maximal effect; nearly all actives have a fitted effect of over 50% in size
HCV inh: inhibitors of hepatitis C virus infection; Huh7.5.1 HCVcc-Cre infection, luciferase reporter, 44 h; Potency, µM (doses to about 41.8 µM), without a hit: at the top dose activity change, negative = inhibition, usual class: inhibitors; 3.4% of 340,000 active; AID 651820; active = well fitted inhibition curve with a large enough effect; inconclusive = small, poorly fitted or top-dose-only effect, or another doubt; inactive = no such curve, though single readings can be large or run the other way; note: potency is the fitted concentration of half-maximal effect
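Luciferase read-out (15 sec integration) after a 15 min room-temperature substrate step quantifies HCVcc-Cre infection. Cells, 1,000 per well, had compound added 4 h post-plating, then virus at ~0.5 moi, and were cultured 44 h.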
Marburg entry inh: inhibitors of Marburg virus binding or cell entry. Marburg virus pseudotyped entry inhibition, cell reporter. 1.8% of 300,000 active. Potency, µM (highest dose often 37.8 µM), for inactives: at the top dose activity change, negative = inhibition, usual class: inhibitors; calls by dose curve; tested in HEK293 cells; note: potency is the fitted concentration of half-maximal effect
FMDV antiviral: antivirals against foot and mouth disease virus | FMDV antiviral cell-based qHTS | 1.2% of 410,000 active | Potency, µM (doses to about 57.9 µM), for inactives: at the highest dose activity change, negative = inhibition, usual class: inhibitors; calls by dose curve; tested in HEK293T cells; note: read-out not given here; potency is the fitted concentration of half-maximal effect; nearly all actives have a fitted effect of over 45% in size
The depositor's hits bear a star; ? = inconclusive; / = no result shown; [ ] = remark or other dose. Only some compounds are listed: those with a hit (about 7.9% of all), similar ones and a draw of the others. % is set by controls: 0 for no effect and ±100 for the full control effect.

SMILES | HCMV inh | LASV entry inh | HCV inh | Marburg entry inh | FMDV antiviral
Cc1nc2ccc(NC(=O)CCS(=O)(=O)c3ccccc3)cc2s1 | -2 | 22% | -9% | ? | 44%
Cc1ccc(C(=O)COC(=O)COc2ccccc2[N+](=O)[O-])s1 | -101* | 14% | 30% | ? | -1%
CCN(CC)CCCNC(=O)C1CCN(S(=O)(=O)CC)CC1 | 3 | 0%[46.1 µM] | / | / | -7%
Cc1n[nH]c(C)c1S(=O)(=O)N(CC(=O)NCc1ccccc1Cl)c1ccc(C(C)C)cc1 | ? | ? | / | ? | -29%
O=C(Cn1cnc([N+](=O)[O-])c1)Nc1cc(Oc2ccc(Cl)cc2Cl)cc([N+](=O)[O-])c1 | -73* | ? | 6.3µM* | ? | -10%
COC(=O)N1CCCc2cc(S(=O)(=O)NCc3ccccc3)ccc21 | 8 | -23%[46.1 µM] | / | 4%[46.1 µM] | 65%
Cc1ccc(Oc2nnc(-c3ccccc3)c3ccccc23)cc1 | -37 | 0% | 35µM* | 5% | 3%
O=C1NC(=NCc2ccccc2)S/C1=C\c1ccccc1 | -68* | -10% | 18% | 24% | 6%
O=C(CCN1C(=O)C2C3C=CC(C3)C2C1=O)N1CCN(c2ccccn2)CC1 (stereo not drawn) | -9 | -23% | -8% | 1% | 2%
CCN(CC)c1ccc(NC(=O)Cn2nc(C)n3cccc3c2=O)c(C)c1 | -1 | -4%[46.1 µM] | / | ? | -16%
Nc1ccc(Oc2ccccc2-c2ccccc2)cc1 | -82* | 5.6µM* | -6% | 5.6µM* | 7.9µM*
CCN(CC)CC(=O)Nc1ccc2c(c1)N(C(=O)CN(CC)CC)c1ccccc1CC2 | 5 | ? | ? | 8.2µM* | /
O=Cc1ccc(OCc2cccc(C(F)(F)F)c2)cc1O | 6 | -4%[46.1 µM] | 16% | ? | 4%
CCn1c2ccccc2c2cc(NC(=O)COc3ccccc3OC)ccc21 | -27 | ? | ? | ? | 0%
O=C(Nc1ccc(F)cc1F)c1ccc(CN2CC(=O)N3CCCCC3C2=O)cc1 (stereo not drawn) | 15 | -6%[46.1 µM] | / | / | 0%
CNC(=O)C1(C)Cc2c(-c3ccc4c(c3)OCO4)ccnc2O1 (stereo not drawn) | 2 | / | / | / | -19%
O=C(O)CSc1nc2ccccc2o1 | 27 | 12% | 17% | ? | 16%
COc1ccc(NC(=O)c2cc(-c3ccccc3F)no2)cc1 | 6 | 0%[46.1 µM] | / | / | 54%
Cc1ccc(OCCCCNC(C)c2ccccc2)c(C)c1 (stereo not drawn) | 12 | ? | 10µM* | 11µM* | -29%
Cc1ccc(Cc2c(C)nc3nc(SCC(=O)NCCC(C)C)nn3c2C)cc1 | -10 | 20%[46.1 µM] | / | -4%[46.1 µM] | 0%
CCc1ccc(/C=C2\SC(=S)N(CCCC(=O)Nc3ccc(C(=O)O)cc3)C2=O)cc1 | -93* | / | 32% | / | -3%
COc1ccccc1N1CCN(C(=O)Cc2c(C(=O)O)c(C)cn2C)CC1 | 0 | 3%[46.1 µM] | / | / | -8%
N#Cc1ccc(-c2nc3cc(Cl)ccc3c(=O)n2O)cc1 | 9 | / | ? | / | ?
COc1ccccc1CNC(=O)CCC1N=C2c3ccccc3N=C(SCC(=O)Nc3ccc(N(C)C)cc3)N2C1=O (stereo not drawn) | 44 | 15%[46.1 µM] | / | / | 4%
CC(O)(COc1ccccc1)c1ccc2c(c1)CN(Cc1ccc3nsnc3c1)CCO2 (stereo not drawn) | / | / | / | / | -16%
SMILES | HCMV inh | LASV entry inh | HCV inh | Marburg entry inh | FMDV antiviral
COC(=O)c1cccc(Nc2c(-c3ccc(SC)cc3)nc3nc[nH]n23)c1 | 80 | -19%[46.1 µM] | / | / | 53%
Cn1cc(CN2CCCC(C(=O)c3ccc(-c4ccccc4)cc3)C2)cn1 (stereo not drawn) | -18 | / | 14µM* | / | 8%
O=C(c1ccco1)N1N=C(c2ccc(Br)cc2)CC1(O)C(F)(F)F (stereo not drawn) | ? | ? | ? | 10µM* | ?
COc1ccccc1C(=O)Nc1ncc2c(n1)CC(c1ccco1)CC2=O (stereo not drawn) | -84* | -4% | ? | -3% | /
CNC(CC(=O)c1ccc([N+](=O)[O-])cc1)C(Cl)(Cl)Cl (stereo not drawn) | / | ? | 9% | ? | 32µM*
CCC1(C2CCN(C(=O)c3ccc4ccccc4c3)CC2)NC(=O)N(CCc2scnc2C)C1=O (stereo not drawn) | / | / | / | / | 7%
CC(C)(C)c1cc(CCC(=O)NCc2ccncc2)cc(C(C)(C)C)c1O | / | 4% | ? | -2% | 9%
CC1=C(c2ccc(C)c(C)c2)S(=O)(=O)N=C1N1CCC(C(=O)Nc2ccc(Cl)cc2)CC1 | -84* | -18%[46.1 µM] | / | / | -29%
O=C(NCCc1ccc(Cl)cc1)c1c2c(nc3ccccc13)C(=O)N(C1CCCCC1)C2 | 13 | 1%[46.1 µM] | / | / | -16%
Cc1cccc2cc(C#N)c(SCC(=O)NCc3cccs3)nc12 | -39 | -1% | 18% | 1% | 3%
CCOC(=O)c1cnc(SCC(=O)Nc2sc(C)c(C)c2C#N)nc1N | -64* | ? | -10% | ? | -8%
O=C(CN(c1cccc(Br)c1)S(=O)(=O)c1ccccc1)N1CCc2ccccc2C1 | -6 | -22%[46.1 µM] | / | / | 12%
O=C(CCN1C(=O)C2CC=CCC2C1=O)OCC(=O)c1ccc(F)cc1 (stereo not drawn) | -76* | / | 4% | / | -2%
O=C(Nc1ccc(Br)c(C(F)(F)F)c1)c1ccc(C(F)(F)F)cc1 | -97* | ? | ? | ? | -22%
CCCCCCCCCCCCCCCC[n+]1cccc(C(=O)N(CC)CC)c1 | -31 | 11µM* | 6% | 7.1µM* | -24%
Cc1oc2ccc(O)c(CN3CCCC(C)C3)c2c1C(=O)Nc1ccccc1 (stereo not drawn) | ? | -29%[46.1 µM] | / | ? | 0%
Cc1ccc(N(C)S(=O)(=O)c2cccc(C(=O)Nc3nc4ccccc4[nH]3)c2)cc1 | -87* | 16µM* | 11µM* | 12µM* | 0%
O=C(Cc1ccccc1)NCC1COc2ccccc2O1 (stereo not drawn) | 54 | -2% | 18% | -26% | /
COc1cc(O)c(C(CC(=O)N2CCOCC2)c2ccc3c(c2)OCO3)c(OC)c1 (stereo not drawn) | ? | / | 11µM* | / | -8%
Oc1ccc2c(c1)CCCC1(CCCO1)O2 (stereo not drawn) | 0 | / | / | / | /
Cc1ccc(-c2cn(-c3ccccc3)c3[n+]2CCCS3)cc1 | -93* | ? | ? | ? | 10µM*
Cc1cc(C)c2nc(C(F)(F)F)c(C#N)c(N)c2c1 | ? | 13% | -26% | ? | -8%
CCOC(=O)N1CCc2c(sc(NCc3sccc3C)c2C(=O)Nc2ccc(OC)cc2OC)C1 | -85* | ? | / | / | 32µM*
COc1cc(C(=O)Nc2cccc(-c3nc4ncccc4o3)c2C)cc(OC)c1OC | -106* | 0% | ? | 24% | 3%
